# Values joined by “and” are separate entries in the source; they are usually repeats but may differ in a detail not shown here. Identical values can stand only once. Records with an inconclusive call do not appear. More than one record can exist for a structure, and the calls need not agree. Active and inactive are the calls of the source. Rule for the calls: active = hit-call score of the fitted dose curve at least 0.9, where 1 is the maximum; inconclusive = response in the unintended direction; inactive = score below 0.9.
# What was measured:
# [1] = target: human Protein Tyrosine Phosphatase Non-receptor Type 1 (PTPN1), PTPN1 (gene 5770) (UniProt P18031); assay: NVS_ENZ_hPTPN1: NovaScreen (NVS) Enzymatic Assay for human Protein Tyrosine Phosphatase Non-receptor Type 1 (PTPN1) (AID 2283201)
# human Protein Tyrosine Phosphatase Non-receptor Type 1 (PTPN1), PTPN1 (gene 5770), sequence (P18031 whole entry, looked up): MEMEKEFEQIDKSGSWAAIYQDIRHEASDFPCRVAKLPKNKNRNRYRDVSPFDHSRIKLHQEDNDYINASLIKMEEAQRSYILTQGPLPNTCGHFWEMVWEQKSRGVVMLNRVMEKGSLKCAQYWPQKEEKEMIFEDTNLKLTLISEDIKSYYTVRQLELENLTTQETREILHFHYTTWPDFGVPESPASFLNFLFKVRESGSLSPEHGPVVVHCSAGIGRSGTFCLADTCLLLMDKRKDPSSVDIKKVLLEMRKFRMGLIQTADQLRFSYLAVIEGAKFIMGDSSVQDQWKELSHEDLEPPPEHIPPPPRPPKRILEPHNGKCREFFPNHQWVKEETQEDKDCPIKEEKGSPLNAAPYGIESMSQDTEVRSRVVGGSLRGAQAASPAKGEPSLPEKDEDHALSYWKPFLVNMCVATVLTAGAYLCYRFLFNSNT
# Outline: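 Chemicals were first tested in duplicate at 25 uM, and those passing threshold went on to singleton concentration series topping at 50 uM. Recombinant enzyme, specific substrate, product separated by mobility shift, fluorescence read at 1.33 h; activity loss relative to DMSO.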
# [2] = target: Tyrosine-protein phosphatase non-receptor type 11 (Homo sapiens) (UniProt Q06124); assay: NVS_ENZ_hPTPN11: NovaScreen (NVS) Enzymatic Assay for human Protein Tyrosine Phosphatase Non-receptor Type 11 (PTPN11) (AID 2283202)
# Outline: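 Compounds first tested in duplicate at 25 uM; those reaching ~30% inhibition rerun in singleton concentration-response, top 50 uM. Phosphatase activity measured after 0.5 h by fluorescence with mobility-shift separation, relative to DMSO.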
# [3] = target: Tyrosine-protein phosphatase non-receptor type 12 (Homo sapiens) (UniProt Q05209); assay: NVS_ENZ_hPTPN12: NovaScreen (NVS) Enzymatic Assay for human Protein Tyrosine Phosphatase Non-receptor Type 12 (PTPN12) (AID 2283204)
# Tyrosine-protein phosphatase non-receptor type 12 (Homo sapiens), sequence (Q05209 whole entry, looked up): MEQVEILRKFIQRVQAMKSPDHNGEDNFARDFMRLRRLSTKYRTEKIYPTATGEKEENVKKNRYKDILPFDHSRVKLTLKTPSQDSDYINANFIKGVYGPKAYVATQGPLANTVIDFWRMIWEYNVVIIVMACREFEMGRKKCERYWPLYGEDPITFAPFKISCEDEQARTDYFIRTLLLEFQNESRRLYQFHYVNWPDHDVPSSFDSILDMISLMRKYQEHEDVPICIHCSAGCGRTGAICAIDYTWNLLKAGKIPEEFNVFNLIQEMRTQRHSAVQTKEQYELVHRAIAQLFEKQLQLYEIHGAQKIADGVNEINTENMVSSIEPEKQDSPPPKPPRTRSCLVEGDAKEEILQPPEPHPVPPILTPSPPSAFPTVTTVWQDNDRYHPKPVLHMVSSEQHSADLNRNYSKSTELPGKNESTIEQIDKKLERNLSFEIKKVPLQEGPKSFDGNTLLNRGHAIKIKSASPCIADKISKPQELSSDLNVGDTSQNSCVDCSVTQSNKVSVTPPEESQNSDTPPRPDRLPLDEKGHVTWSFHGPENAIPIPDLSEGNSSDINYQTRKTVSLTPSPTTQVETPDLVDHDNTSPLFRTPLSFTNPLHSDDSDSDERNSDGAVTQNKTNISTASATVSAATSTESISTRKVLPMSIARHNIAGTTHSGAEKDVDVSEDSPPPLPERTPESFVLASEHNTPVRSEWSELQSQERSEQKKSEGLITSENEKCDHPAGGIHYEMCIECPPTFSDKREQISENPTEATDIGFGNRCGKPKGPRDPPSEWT
# Outline: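 Single-concentration duplicates (25 uM) preceded singleton concentration-response up to 50 uM for chemicals passing threshold. Cell-free recombinant PTPN12 activity was read 1.33 h after dosing via fluorescence after mobility-shift separation; loss of signal versus DMSO.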
# [4] = target: Tyrosine-protein phosphatase non-receptor type 13 (Homo sapiens) (UniProt Q12923); assay: NVS_ENZ_hPTPN13: NovaScreen (NVS) Enzymatic Assay for human Protein Tyrosine Phosphatase Non-receptor Type 13 (PTPN13) (AID 2283205)
# Outline: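 Screened first at a single 25 uM in duplicate; compounds passing the threshold (e.g. 30% inhibition) were rerun in concentration series, top 50 uM. Recombinant enzyme, fluorescent substrate, mobility-shift separation, 0.5 h read. Data fitted as inhibition relative to DMSO.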
# [5] = target: Tyrosine-protein phosphatase non-receptor type 14 (Homo sapiens) (UniProt Q15678); assay: NVS_ENZ_hPTPN14: NovaScreen (NVS) Enzymatic Assay for human Protein Tyrosine Phosphatase Non-receptor Type 14 (PTPN14) (AID 2283206)
# Outline: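 Fluorescent substrate turnover by recombinant human PTPN14 was measured 0.5 h after compound addition, with substrate and product separated by mobility shift. Single-point screening at 25 uM, then concentration-response up to 50 uM for chemicals meeting threshold (e.g., 30% inhibition).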
# [6] = target: human Protein Tyrosine Phosphatase Non-receptor Type 4 (PTPN4), PTPN4 (gene 5775) (UniProt P29074); assay: NVS_ENZ_hPTPN4: NovaScreen (NVS) Enzymatic Assay for human Protein Tyrosine Phosphatase Non-receptor Type 4 (PTPN4) (AID 2283208)
# Outline: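 Screened in duplicate at 25 uM, with hits then titrated to a top concentration of 50 uM. Recombinant Sf9-derived PTPN4 turnover was read by fluorescence with electrophoretic separation, 1.33 h after compound addition. DMSO served as baseline.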
# [7] = target: human Protein Tyrosine Phosphatase Non-receptor Type 9 (PTPN9), PTPN9 (gene 5780) (UniProt P43378); assay: NVS_ENZ_hPTPN9: NovaScreen (NVS) Enzymatic Assay for human Protein Tyrosine Phosphatase Non-receptor Type 9 (PTPN9) (AID 2283209)
# human Protein Tyrosine Phosphatase Non-receptor Type 9 (PTPN9), PTPN9 (gene 5780), sequence (P43378 whole entry, looked up): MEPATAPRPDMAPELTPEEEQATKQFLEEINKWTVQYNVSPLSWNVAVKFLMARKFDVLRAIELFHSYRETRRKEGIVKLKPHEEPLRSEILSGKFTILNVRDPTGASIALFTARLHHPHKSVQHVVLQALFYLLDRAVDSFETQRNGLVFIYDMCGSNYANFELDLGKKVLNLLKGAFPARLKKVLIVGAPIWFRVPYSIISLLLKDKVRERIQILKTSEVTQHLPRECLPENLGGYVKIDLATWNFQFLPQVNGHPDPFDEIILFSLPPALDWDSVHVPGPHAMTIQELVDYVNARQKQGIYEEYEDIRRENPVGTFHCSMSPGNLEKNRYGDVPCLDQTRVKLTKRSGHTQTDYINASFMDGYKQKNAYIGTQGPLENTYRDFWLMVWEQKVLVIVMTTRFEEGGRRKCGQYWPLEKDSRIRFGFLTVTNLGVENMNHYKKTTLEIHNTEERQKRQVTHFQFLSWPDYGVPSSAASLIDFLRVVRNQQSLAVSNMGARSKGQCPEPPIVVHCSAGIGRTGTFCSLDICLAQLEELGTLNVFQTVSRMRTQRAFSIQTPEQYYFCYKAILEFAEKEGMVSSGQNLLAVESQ
# Outline: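 Sf9-expressed enzyme in a cell-free assay, fluorescence read 1.33 h after dosing with mobility-shift separation of substrate and product. Tested at 25 uM in duplicate, then up to 50 uM; signal loss versus DMSO.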
# [8] = target: human Protein Tyrosine Phosphatase Non-receptor Type 6 (PTPN6), PTPN6 (gene 5777) (UniProt P29350); assay: NVS_ENZ_hPTPN6: NovaScreen (NVS) Enzymatic Assay for human Protein Tyrosine Phosphatase Non-receptor Type 6 (PTPN6) (AID 2283210)
# Outline: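 Recombinant human PTPN6 from SF9 cells, enzyme activity followed by fluorescence after mobility-shift separation of substrate and product at 1.33 h. Chemicals first tested at a single 25 uM in duplicate, then confirmed across concentration series; loss of signal relative to DMSO.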
# [9] = target: human Protein Tyrosine Phosphatase Receptor Type B (PTPRB), PTPRB (gene 5787) (UniProt P23467); assay: NVS_ENZ_hPTPRB: NovaScreen (NVS) Enzymatic Assay for human Protein Tyrosine Phosphatase Receptor Type B (PTPRB) (AID 2283211)
# Outline: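 Recombinant human PTPRB with a fluorescent substrate, product separated by electrophoretic mobility shift; read 1 h after dosing. Primary screen in duplicate at 25 uM; actives then retested in concentration series; loss of signal versus DMSO.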
# [10] = target: human Protein Tyrosine Phosphatase Receptor Type F (PTPRF), PTPRF (gene 5792) (UniProt P10586); assay: NVS_ENZ_hPTPRF: NovaScreen (NVS) Enzymatic Assay for human Protein Tyrosine Phosphatase Receptor Type F (PTPRF) (AID 2283213)
# Outline: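 Cell-free fluorescence enzyme assay with recombinant protein and substrate; product separated by electrophoretic mobility shift. Read 1 h after dosing, single 25 uM duplicate screen, then concentration-response up to 50 uM; loss of signal vs DMSO.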
# [11] = target: human Rho Associated Coiled-coil Containing Protein Kinase 1 (ROCK1), ROCK1 (gene 6093) (UniProt Q13464); assay: NVS_ENZ_hROCK1: NovaScreen (NVS) Enzymatic Assay for human Rho Associated Coiled-coil Containing Protein Kinase 1 (ROCK1) (AID 2283214)
# human Rho Associated Coiled-coil Containing Protein Kinase 1 (ROCK1), ROCK1 (gene 6093), sequence (Q13464 whole entry, looked up): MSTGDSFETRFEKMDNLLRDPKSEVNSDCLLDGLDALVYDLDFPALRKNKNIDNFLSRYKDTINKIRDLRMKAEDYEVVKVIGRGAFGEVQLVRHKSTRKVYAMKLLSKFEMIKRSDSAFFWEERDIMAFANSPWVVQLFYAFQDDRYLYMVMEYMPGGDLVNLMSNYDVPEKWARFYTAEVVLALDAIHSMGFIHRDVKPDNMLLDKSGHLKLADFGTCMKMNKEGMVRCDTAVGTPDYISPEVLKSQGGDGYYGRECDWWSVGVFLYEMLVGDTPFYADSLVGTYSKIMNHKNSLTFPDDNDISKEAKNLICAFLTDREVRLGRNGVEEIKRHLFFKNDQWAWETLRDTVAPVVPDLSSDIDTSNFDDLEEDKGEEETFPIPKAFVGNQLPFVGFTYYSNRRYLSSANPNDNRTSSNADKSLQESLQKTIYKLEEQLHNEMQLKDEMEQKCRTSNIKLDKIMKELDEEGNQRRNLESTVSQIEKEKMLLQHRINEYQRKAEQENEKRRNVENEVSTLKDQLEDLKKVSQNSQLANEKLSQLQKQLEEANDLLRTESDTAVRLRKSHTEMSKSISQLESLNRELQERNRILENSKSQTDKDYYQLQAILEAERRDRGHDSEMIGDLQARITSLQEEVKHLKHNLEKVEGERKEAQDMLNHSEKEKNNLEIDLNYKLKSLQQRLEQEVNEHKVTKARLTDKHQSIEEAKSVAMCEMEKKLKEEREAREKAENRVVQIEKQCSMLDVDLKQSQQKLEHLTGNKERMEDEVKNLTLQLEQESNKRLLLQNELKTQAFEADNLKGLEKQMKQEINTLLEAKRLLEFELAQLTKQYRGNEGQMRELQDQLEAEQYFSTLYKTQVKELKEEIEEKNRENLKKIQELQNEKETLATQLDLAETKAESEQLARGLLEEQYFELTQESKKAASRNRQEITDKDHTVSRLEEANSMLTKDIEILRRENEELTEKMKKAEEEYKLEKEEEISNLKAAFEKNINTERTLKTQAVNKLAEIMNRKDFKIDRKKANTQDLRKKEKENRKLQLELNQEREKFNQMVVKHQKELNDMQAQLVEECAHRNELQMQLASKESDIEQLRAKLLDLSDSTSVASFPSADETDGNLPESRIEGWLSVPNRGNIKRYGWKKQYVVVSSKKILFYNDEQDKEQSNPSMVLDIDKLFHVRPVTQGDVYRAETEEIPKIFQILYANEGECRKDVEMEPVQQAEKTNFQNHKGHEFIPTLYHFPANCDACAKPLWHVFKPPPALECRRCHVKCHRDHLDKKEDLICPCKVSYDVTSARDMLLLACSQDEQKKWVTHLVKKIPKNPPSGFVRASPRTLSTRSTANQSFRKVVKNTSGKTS
# Outline: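 Compounds first run in duplicate at 25 uM against recombinant human ROCK1, then followed in concentration series. Kinase activity was read 1 h post-dosing by fluorescence with mobility-shift separation, as signal loss relative to DMSO.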
# [12] = target: human Sirtuin 2 (SIRT2), SIRT2 (gene 22933) (UniProt Q8IXJ6); assay: NVS_ENZ_hSIRT2: NovaScreen (NVS) Enzymatic Assay for human Sirtuin 2 (SIRT2) (AID 2283217)
# human Sirtuin 2 (SIRT2), SIRT2 (gene 22933), sequence (Q8IXJ6 whole entry, looked up): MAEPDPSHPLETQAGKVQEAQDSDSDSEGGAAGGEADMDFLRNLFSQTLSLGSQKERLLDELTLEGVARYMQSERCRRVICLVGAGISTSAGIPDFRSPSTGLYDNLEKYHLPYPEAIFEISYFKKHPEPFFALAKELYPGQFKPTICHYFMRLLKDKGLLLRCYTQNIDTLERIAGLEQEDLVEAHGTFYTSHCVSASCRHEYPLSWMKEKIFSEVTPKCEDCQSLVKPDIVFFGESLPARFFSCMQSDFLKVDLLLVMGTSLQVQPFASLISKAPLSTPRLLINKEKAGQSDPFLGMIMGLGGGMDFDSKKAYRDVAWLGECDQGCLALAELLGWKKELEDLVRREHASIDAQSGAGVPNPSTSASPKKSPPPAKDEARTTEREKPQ
# Outline: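 Single-point duplicate screen at 25 uM, then concentration-response (max 50 uM) for chemicals passing threshold. Enzyme activity of recombinant human SIRT2 measured after 1 hr by fluorescence with mobility-shift separation of product; DMSO baseline.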
# [13] = target: human Sirtuin 1 (SIRT1), SIRT1 (gene 23411) (UniProt Q96EB6); assay: NVS_ENZ_hSIRT1: NovaScreen (NVS) Enzymatic Assay for human Sirtuin 1 (SIRT1) (AID 2283219)
# Outline: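 Cell-free recombinant SIRT1 with a fluorescent substrate; substrate and product separated by electrophoretic mobility shift and read by fluorescence intensity, 1 h after dosing. Primary screen at 25 uM in duplicate; hits re-run in concentration-response up to 50 uM, relative to DMSO.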
# [14] = target: human Sirtuin 3 (SIRT3), SIRT3 (gene 23410) (UniProt Q9NTG7); assay: NVS_ENZ_hSIRT3: NovaScreen (NVS) Enzymatic Assay for human Sirtuin 3 (SIRT3) (AID 2283222)
# Outline: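 Cell-free enzyme assay with recombinant protein and fluorescent substrate, product separated by electrophoretic mobility shift; read 1 hour after dosing. Screened in duplicate at 25 uM, then singleton concentration-response up to 50 uM; loss of signal versus DMSO.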
# [15] = target: human SRC Proto-Oncogene, Non-receptor Tyrosine Kinase (SRC), SRC (gene 6714) (UniProt P12931); assay: NVS_ENZ_hSRC: NovaScreen (NVS) Enzymatic Assay for human SRC Proto-Oncogene, Non-receptor Tyrosine Kinase (SRC) (AID 2283223)
# Outline: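 Compounds passing 30% inhibition at 25 uM (duplicate) were titrated to a top concentration of 50 uM. Enzyme activity read by fluorescence with mobility-shift substrate/product separation after 1 h; DMSO baseline.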
# [16] = target: human Tropomyosin Receptor Kinase A (TRKA), NTRK1 (gene 4914) (UniProt P04629); assay: NVS_ENZ_hTrkA: NovaScreen (NVS) Enzymatic Assay for human Tropomyosin Receptor Kinase A (TRKA) (AID 2283224)
# Outline: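 Compounds were screened at 25 uM in duplicate, then concentration series to a 50 uM top for those meeting threshold (e.g. 30% inhibition). Enzyme was recombinant human TrkA, incubated 1 h. Product formation was quantified by fluorescence after mobility-shift separation.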
# [17] = target: human Vascular Endothelial Growth Factor Receptor 1 (VEGFR1), FLT1 (gene 2321) (UniProt P17948); assay: NVS_ENZ_hVEGFR1: NovaScreen (NVS) Enzymatic Assay for human Vascular Endothelial Growth Factor Receptor 1 (VEGFR1) (AID 2283226)
# human Vascular Endothelial Growth Factor Receptor 1 (VEGFR1), FLT1 (gene 2321), sequence (P17948 whole entry, looked up): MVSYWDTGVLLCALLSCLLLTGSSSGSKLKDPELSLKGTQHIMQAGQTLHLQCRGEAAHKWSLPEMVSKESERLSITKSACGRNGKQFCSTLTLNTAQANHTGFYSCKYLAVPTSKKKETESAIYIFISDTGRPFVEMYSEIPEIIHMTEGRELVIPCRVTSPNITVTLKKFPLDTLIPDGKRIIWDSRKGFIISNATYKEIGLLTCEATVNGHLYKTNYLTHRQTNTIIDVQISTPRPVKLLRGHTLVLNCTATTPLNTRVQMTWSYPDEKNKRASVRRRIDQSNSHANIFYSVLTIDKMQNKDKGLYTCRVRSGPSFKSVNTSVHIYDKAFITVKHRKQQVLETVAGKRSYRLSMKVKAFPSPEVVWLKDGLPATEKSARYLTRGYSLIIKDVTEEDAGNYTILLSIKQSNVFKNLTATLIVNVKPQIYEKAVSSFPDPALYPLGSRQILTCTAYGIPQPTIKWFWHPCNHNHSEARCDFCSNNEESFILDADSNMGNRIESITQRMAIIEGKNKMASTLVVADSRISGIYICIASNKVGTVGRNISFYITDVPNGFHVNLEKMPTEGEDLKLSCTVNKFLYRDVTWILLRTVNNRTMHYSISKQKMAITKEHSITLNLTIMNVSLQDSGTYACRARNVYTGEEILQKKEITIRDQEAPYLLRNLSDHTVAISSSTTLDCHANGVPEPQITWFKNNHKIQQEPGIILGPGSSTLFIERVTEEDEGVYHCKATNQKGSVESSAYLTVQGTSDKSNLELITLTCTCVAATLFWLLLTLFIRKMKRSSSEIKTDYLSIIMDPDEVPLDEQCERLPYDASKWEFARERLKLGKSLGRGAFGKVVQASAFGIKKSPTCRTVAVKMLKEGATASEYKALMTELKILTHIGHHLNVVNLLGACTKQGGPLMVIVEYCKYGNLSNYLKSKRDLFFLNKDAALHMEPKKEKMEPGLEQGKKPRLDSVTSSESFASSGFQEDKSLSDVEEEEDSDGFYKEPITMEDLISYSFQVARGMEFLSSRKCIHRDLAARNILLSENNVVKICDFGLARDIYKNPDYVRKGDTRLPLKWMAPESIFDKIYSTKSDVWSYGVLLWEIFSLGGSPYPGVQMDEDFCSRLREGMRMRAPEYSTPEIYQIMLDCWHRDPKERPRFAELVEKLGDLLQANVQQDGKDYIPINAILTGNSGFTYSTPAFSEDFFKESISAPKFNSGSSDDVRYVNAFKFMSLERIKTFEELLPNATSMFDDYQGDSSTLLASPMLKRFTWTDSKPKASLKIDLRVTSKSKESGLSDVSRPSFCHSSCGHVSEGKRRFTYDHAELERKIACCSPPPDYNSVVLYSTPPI
# Outline: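 Kinase activity of recombinant human VEGFR1 was read by fluorescence after electrophoretic separation of product from substrate, 1 h post-dosing; initial duplicate single-point testing at 25 uM, followed by concentration-series follow-up, with DMSO as baseline.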
# [18] = target: rabbit Imidazoline 2 Central (I2C), CKB (gene 100009085) (UniProt P00567); assay: NVS_ENZ_rabI2C: NovaScreen (NVS) Enzymatic Assay for rabbit Imidazoline 2 Central (I2C) (AID 2283228)
# Outline: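 Rabbit brain membranes, cell-free; readout by filter-based scintillation counting 1.5 hours after dosing, loss of signal vs DMSO. Initial duplicate test at 25 uM, then concentration-response with 50 uM top concentration.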
# [19] = target: Serine/threonine-protein phosphatase PP1-alpha catalytic subunit (Homo sapiens) (UniProt P62136); assay: NVS_ENZ_hPPP1CA: NovaScreen (NVS) Enzymatic Assay for human Protein Phosphatase 1 Aatalytic subunit Alpha (PPP1CA) (AID 2283200)
# Outline: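 Chemicals were first screened in duplicate at 25 uM, and those passing threshold (e.g. 30% inhibition) were run as concentration series to 50 uM. Cell-free recombinant protein, 1.33 h read, fluorescent substrate/product mobility-shift detection, normalised to DMSO.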
# [20] = target: human Protein Tyrosine Phosphatase Receptor Type M (PTPRM), PTPRM (gene 5797) (UniProt P28827); assay: NVS_ENZ_hPTPRM: NovaScreen (NVS) Enzymatic Assay for human Protein Tyrosine Phosphatase Receptor Type M (PTPRM) (AID 2283215)
# Outline: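 Read-out is fluorescence after electrophoretic separation of substrate and product, taken 1.33 h post-dosing with recombinant enzyme. Compounds screened at 25 uM in duplicate, then concentration series for actives; activity as signal loss relative to DMSO.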
smiles,measurement,setting,value
S=C(S)NCCNC(=S)S.[Mn+2].[S-]C([S-])=NCCN=C([S-])[S-].[Zn+2],AC50,[1],830 nM (active) and 1.81 µM (active)
same,AC50,[2],463 nM (active) and 603 nM (active)
same,AC50,[3],486 nM (active) and 1.35 µM (active)
same,AC50,[4],3.5 µM (active) and 7.66 µM (active) and 4.12 µM (active)
same,AC50,[5],25 µM (active)
same,AC50,[6],183 nM (active) and 38.9 nM (active)
same,AC50,[7],419 nM (active) and 26.1 nM (active)
same,AC50,[8],3.57 µM (active) and 30.5 µM (active)
same,AC50,[9],22.4 nM (active) and 4.12 µM (active)
same,AC50,[10],1.38 µM (active) and 1.98 µM (active)
same,outcome,[10],inactive
same,outcome,[11],inactive
same,AC50,[12],4.58 µM (active)
same,outcome,[12],inactive
same,AC50,[13],3.63 µM (active) and 4.01 µM (active) and 3.03 µM (active)
same,AC50,[14],25 µM (active)
same,outcome,[14],inactive
same,AC50,[15],1.47 µM (active)
same,AC50,[16],22.1 µM (active)
same,AC50,[17],7.01 µM (active)
same,outcome,[17],inactive
same,AC50,[18],1.34 µM (active)
same,outcome,[18],inactive
CCNc1nc(N)nc(Cl)n1,outcome,[9],inactive
O=C(O)C1(C(=O)Nc2ccc(Cl)cc2Cl)CC1,AC50,[19],19.7 µM (active)
same,AC50,[1],3.82 µM (active)
same,AC50,[2],6.94 µM (active)
same,AC50,[3],25 µM (active)
same,AC50,[4],3.91 µM (active)
same,AC50,[6],3.23 µM (active)
same,AC50,[7],4.28 µM (active)
same,outcome,[10],inactive
same,AC50,[20],12.4 µM (active)
CCC(C)OC(=O)N1CCCCC1CCO (stereo not drawn),outcome,[6],inactive
same,outcome,[7],inactive
c1ccc2[nH]c(-c3cscn3)nc2c1,AC50,[15],25 µM (active)
same,AC50,[16],8.41 µM (active)
same,AC50,[18],4.07 µM (active)
O=C(O)c1ccccc1,outcome,[12],inactive
CCCN(CCC)C(=O)SCC,outcome,[9],inactive
O=C(Nc1ccc([N+](=O)[O-])cc1Cl)c1cc(Cl)ccc1O,outcome,[19],inactive
same,AC50,[4],18.7 µM (active)
same,outcome,[20],inactive
Oc1ccc(C(c2ccc(O)cc2)C(Cl)(Cl)Cl)cc1,outcome,[2],inactive
same,AC50,[20],46.5 µM (active)
same,AC50,[12],17 µM (active)
same,AC50,[14],19.4 µM (active)
same,AC50,[16],15 µM (active)
CCCCC(CC)CN1C(=O)C2C3C=CC(C3)C2C1=O (stereo not drawn),outcome,[18],inactive
COC(=O)c1ccccc1S(=O)(=O)NC(=O)Nc1nc(OC(F)F)cc(OC(F)F)n1,outcome,[9],inactive
c1ccc(Nc2ccccc2)cc1,outcome,[19],inactive
same,outcome,[6],inactive
CSC(=O)c1cccc2nnsc12,outcome,[6],inactive
same,outcome,[11],inactive
CC(C)(c1ccc(O)cc1)c1ccc(O)cc1,outcome,[9],inactive
same,outcome,[11],inactive
same,outcome,[13],inactive
same,AC50,[16],15.4 µM (active)
same,outcome,[17],inactive
OB(O)O,outcome,[19],inactive
COCCO,outcome,[17],inactive
C=CCOC(Cn1ccnc1)c1ccc(Cl)cc1Cl (stereo not drawn),AC50,[12],15.1 µM (active)
same,AC50,[18],25 µM (active)

# — PubChem BioAssay (EPA / NIEHS)
